PubChem BioAssay (NCATS)
Inconclusive results are not listed. Unmarked numbers belong to inactive results. Calls of active or inactive are those of the source. Calls follow the shape of the dose curve; as a rule, active = well fitted inhibition curve with a large enough effect; inconclusive = small, poorly fitted or top-dose-only effect; inactive = no such curve, though single readings can be large or run the other way.

What follows are compounds tested against Rap guanine nucleotide exchange factor 3 (Homo sapiens) (UniProt O95398) (assay: Confirmatory qHTS for antagonist of cAMP-regulated guanine nucleotide exchange factor 3 (EPAC1) (AID 1645880; also: nearly all actives have a fitted effect of over 55% in size)). Conditions: EPAC1 Rap1B-BODIPY-GDP exchange, fluorescence; activity, negative = inhibition: at 115 µM (top of the series).
Sequence of Rap guanine nucleotide exchange factor 3 (Homo sapiens) (O95398 whole entry, looked up): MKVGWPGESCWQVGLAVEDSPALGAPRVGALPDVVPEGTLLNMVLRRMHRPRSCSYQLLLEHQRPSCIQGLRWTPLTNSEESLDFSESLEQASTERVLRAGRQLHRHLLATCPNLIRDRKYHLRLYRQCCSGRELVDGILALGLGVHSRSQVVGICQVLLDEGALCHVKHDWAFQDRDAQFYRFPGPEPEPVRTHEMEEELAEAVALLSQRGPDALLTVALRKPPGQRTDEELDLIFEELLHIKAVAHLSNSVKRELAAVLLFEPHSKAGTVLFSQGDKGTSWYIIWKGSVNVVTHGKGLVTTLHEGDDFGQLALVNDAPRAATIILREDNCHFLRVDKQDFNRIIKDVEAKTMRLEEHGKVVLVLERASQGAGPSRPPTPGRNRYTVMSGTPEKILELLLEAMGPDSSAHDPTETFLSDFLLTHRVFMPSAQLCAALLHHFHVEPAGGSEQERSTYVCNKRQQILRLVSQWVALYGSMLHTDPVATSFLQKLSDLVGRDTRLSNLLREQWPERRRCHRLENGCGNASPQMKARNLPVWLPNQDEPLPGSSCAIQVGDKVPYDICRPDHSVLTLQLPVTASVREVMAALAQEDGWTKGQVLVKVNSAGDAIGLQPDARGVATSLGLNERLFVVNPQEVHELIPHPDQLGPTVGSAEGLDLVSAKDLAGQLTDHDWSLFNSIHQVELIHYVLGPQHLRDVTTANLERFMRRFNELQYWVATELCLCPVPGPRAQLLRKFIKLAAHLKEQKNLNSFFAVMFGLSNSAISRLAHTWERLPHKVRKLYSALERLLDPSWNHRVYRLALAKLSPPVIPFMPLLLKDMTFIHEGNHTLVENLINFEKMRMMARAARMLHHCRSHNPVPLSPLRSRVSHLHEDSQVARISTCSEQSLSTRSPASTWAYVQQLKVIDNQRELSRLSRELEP
Source text: Assay Provider (PI): Xiaodong Cheng Ph.D. The University of Texas Medical Branch, […], TX MLPCN Grant: NS066510 In multi-cellular eukaryotic organisms, the effects of cAMP are transduced by two ubiquitously-expressed intracellular cAMP receptors, the classic protein kinase A/cAMP-dependent protein kinase (PKA/cAPK) and the more recently discovered exchange protein directly activated by cAMP/cAMP-regulated guanine nucleotide exchange factor (EPAC/cAMP-GEF). Both PKA and EPAC are ubiquitously expressed in all tissues, and an increase in intracellular cAMP levels will lead to the activation of both PKA and EPAC. Therefore, careful dissections of the individual role and relative contribution of EPAC and PKA within the overall cAMP signaling in various model systems are critical for further elucidating the mechanism of cAMP signaling. To date no EPAC-specific antagonists and agonist, as well as isoform-specific agonists have been reported, and developing EPAC-specific pharmacological probes to determine the physiological functions that EPAC play in the overall cAMP-mediated signaling remains a major challenge within the research field. Furthermore, identified regulators of EPAC may lead to new mechanism-based therapeutic strategies specifically targeting the EPAC / cAMP-signaling components as EPAC has been implicated to play important roles in major human pathological conditions such as diabetes, heart disease, and cancer. This qHTS will be used to screen the Molecular Libraries Small Molecule Repository (MLSMR) as a concentration-titration series using the NCGC unique quantitative screening (qHTS) platform to find activators for EPAC1. In addition, this assay will also be used as a counterscreen for the EPAC2 qHTS. This fluorescent based assay is developed and validated for EPAC1 that measures exchange using EPAC effector Rap1 complex with BODIPY-GDP, a GDP analog with a tethered fluorophores. Activators are identified by monitoring the change in fluorescence signal as the exchanged free BODIPY-GDP has a reduced fluorescence compared to Rap1-bound BODIPY-GDP. Increase in signal (activation) is the desired outcome for the EPAC1 agonist while no activity in this assay is desired for the EPAC2 agonist counterscreen. Reference: [1] de Rooij, J., Zwartkruis, F. J., Verheijen, M. H., Cool, R. H., Nijman, S. M., Wittinghofer, A., and Bos, J.L. (1998) Nature 396, 474-477. Kawasaki, H., Springett, G. M., Mochizuki, N., Toki, S., Nakaya, M., Matsuda, M., Housman, D. E., and Graybiel, A. M. (1998) Science 282, 2275-2279.
Briefly, three uL of reagents (100 nM EPAC1, 250 nM RAP1B-BODIPY-GDP, 50 uM GDP) were dispensed into a 1536-well Greiner black solid-bottom medium binding assay plate. Controls and test compounds (23 nL) were transferred to the plate via a Kalypsys pin tool equipped with a 1536-pin array. The plates were centrifuged at 1,000 rpm for 15 seconds followed by 5 minute incubation at room temperature. The assay plates were read at 5 minute intervals for 30 minutes in the ViewLux plate reader using 480nm excitation and 540nm emission filters. The results were normalized to the […] positive control ATA and DMSO.
Potency is read from the fitted curve at half-maximal effect.

| Structure (SMILES) | activity, negative = inhibition [%] | Potency |
| --- | --- | --- |
| CCC(COC)Oc1cc(NCc2ccccc2)c2ncn(C(C)C)c2c1 (stereo not given) | -29.6 |  |
| COc1ccccc1OCCOc1ccc(/C=C2\C(=N)N3N=C(S(C)(=O)=O)SC3=NC2=O)cc1 |  | 67.5 µM (active) |
| O=C(OCCN1C(=O)c2cccc3c(N4CCOCC4)ccc(c23)C1=O)c1ccccc1Cl | 87.7 |  |
| O=c1[nH][nH]c(-c2ccccc2O)c1C(C[N+](=O)[O-])c1ccc(Cl)cc1Cl (stereo not given) | -13.1 |  |
| O=C(O)C(c1ccccc1)N1C(=O)/C(=C/c2cccs2)SC1=S (stereo not given) |  | 39.8 µM (active) |
| CCN(CC)c1ccc2cc(C(C)=O)c(=O)oc2c1 | 32.7 |  |
| O=C1CCC2CN3CCc4c([nH]c5ccccc45)C3CC2C1 (stereo not given) | 1.68 |  |
| Cc1ccc(-c2nc(S(=O)(=O)c3ccc(C)cc3)c(N3CCOCC3)o2)cc1 | -21.4 |  |
| Oc1[nH]c2ccccc2c1N=Nc1ccccc1F | 94.5 |  |
| CCOC(=O)CC1C(=O)NCCN1C(=O)c1cccc(C(F)(F)F)c1 (stereo not given) | 0.437 |  |
| C=CCN1C(=O)c2cccc3c(N4CCCCC4)ccc(c23)C1=O | 88.7 |  |
| COC(=O)[C@@]1(C)CCC[C@@]2(C)c3ccc(O)c(C(C)C)c3CCC21 (stereo not given in full) | -15.1 |  |
| CCOC(=O)N1CCC2CC1c1cc(-c3cccc(OC)c3)ccc12 (stereo not given) | -9.76 |  |
| COc1ccccc1C1CC(=O)Oc2cc(C)c(Cl)c(C)c21 (stereo not given) | -18.5 |  |
| COc1ccc(C2CC(c3cccs3)=NN2c2ccc(C=O)cc2)cc1 (stereo not given) | 26 |  |
| COc1cc2c(c(OC)c1OC)C(c1ccc(C)cc1)CC(=O)O2 (stereo not given) | -14.1 |  |
| Brc1ccccc1Cn1c(-c2cncs2)nc2ccccc21 | -15.1 |  |
| COc1ccc(-c2nc(C)ncc2-c2ccc(Cl)cc2)c(O)c1 | -21.4 |  |
| Cc1cc2nc3c(=O)[nH]c(=O)[nH]c3nc2c([N+](=O)[O-])c1N | 39.6 |  |
| O=C(/C=C/c1ccc(N2CCOCC2)cc1)c1ccccc1 | -1.12 |  |

| Structure (SMILES) | activity, negative = inhibition [%] | Potency |
| --- | --- | --- |
| O=C(CN1CCCC1)Nc1ccccc1Sc1ccc(Cl)cc1 | -25.5 |  |
| O=C(CSc1nc2nn(-c3ccccc3)c(=O)c-2c2n1CCCCC2)c1ccc(O)c(O)c1 |  | 2.39 µM (active) |
| COCCn1c(N)c(C(=O)NCC2CCCO2)c2nc3ccccc3nc21 (stereo not given) | -17.8 |  |
| O=C(Nc1ccccc1Cc1ccccc1)c1ccccc1NS(=O)(=O)c1ccc(Cl)s1 |  | 22.4 µM (active) |
| Cc1ccc(N2C(=O)c3cccc4c(N)ccc(c34)C2=O)c2cccnc12 | 76 |  |
| COc1cccc(-c2nc(N3CCN(c4ccccc4)CC3)c3ccccc3n2)c1O | -2.48 |  |
| O=C(O)Cc1ccc(N=Nc2c(O)c(C(=O)O)cc3ccccc23)cc1 |  | 33.8 µM (active) |
| N#C/C(=C\C1=C(N2CCOCC2)C(=C/c2cccc([N+](=O)[O-])c2)/CC1)C(=O)Nc1ccccc1F |  | 47.8 µM (active) |
| COc1cccc2c1C(=O)c1c(O)c3c(c(O)c1C2=O)CC(O)(C(C)=O)CC3OC1CC(N(C)C)C(O)C(C)O1 (stereo not given) | 10.3 |  |
| COc1cccc(OC)c1C(=O)NC(=S)NNC(=O)[C@H]1C[C@@H]1c1ccccc1 | -22.7 |  |
| COc1cc(Br)cc(C(=O)N2CCc3ccccc32)c1OC | -22.6 |  |
| CC1CCC/C(=C\Nc2ccc(O)cc2)C1=O (stereo not given) | -20.3 |  |
| CCOc1cc(/C=N/NC(=O)c2ccc(-c3csc(Nc4ccc(C)cc4)n3)cc2)ccc1OCC(=O)O |  | 23.9 µM (active) |
| OC(c1ccc2ccccc2n1)c1c(Cl)cccc1Cl (stereo not given) | -23.4 |  |
| CCc1ccc(CNC(=O)Cn2nc(C)n3c(cc4cc(C)ccc43)c2=O)cc1 | -22.4 |  |
| Cc1ccc(S(=O)(=O)Nc2ccc3cc([N+](=O)[O-])ccc3c2[N+](=O)[O-])cc1 |  | 21.3 µM (active) |
| O=C(O)/C(CC(=O)c1ccc(Cl)cc1)=N/Nc1ccc([N+](=O)[O-])cc1[N+](=O)[O-] |  | 75.7 µM (active) |
| O=C(/C=C/c1ccc(O)c(O)c1)O[C@@H]1C[C@](O)(C(=O)O)C[C@@H](O)[C@H]1O | -8.05 |  |
| CCN(CC(=O)Nc1ccccc1C(=O)NC1CC1)Cc1cccs1 | -17.9 |  |
| O=C(c1ccco1)N1N=C2CCCCCC2C1(O)C(F)(F)F (stereo not given) | -24.2 |  |
